Measured values: PMC11006913
Changes are numbered by the printed parent chain.

Legend:
Experiment in all cases: PBM; 200 nM protein, PBS
Settings in all cases: dsDNA, one strand shown
VENTX [1] = target: T1, VENTX (Homo sapiens, UniProt O95231 78-163, R121Q)
T1 sequence: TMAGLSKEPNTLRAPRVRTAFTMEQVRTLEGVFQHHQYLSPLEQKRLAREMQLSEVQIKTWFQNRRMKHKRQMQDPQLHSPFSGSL

PAX4 [2] = target: T2, PAX4 (Homo sapiens, UniProt O43316 9-242, R200K)
T2 sequence: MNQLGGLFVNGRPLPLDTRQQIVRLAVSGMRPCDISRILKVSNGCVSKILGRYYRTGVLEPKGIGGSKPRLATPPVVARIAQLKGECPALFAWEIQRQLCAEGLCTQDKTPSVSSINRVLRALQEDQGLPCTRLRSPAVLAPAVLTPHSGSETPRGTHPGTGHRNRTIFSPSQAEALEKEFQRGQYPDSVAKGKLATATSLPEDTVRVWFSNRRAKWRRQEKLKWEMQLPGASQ

VENTX [3] = target: T3, VENTX (Homo sapiens, UniProt O95231 78-163, Y115F)
T3 sequence: T1 sequence with Y38F, Q44R

PAX4 [4] = target: T4, PAX4 (Homo sapiens, UniProt O43316 9-242)
T4 sequence: T2 sequence with K192R

HOXA2 [5] = target: HOXA2 (Homo sapiens, UniProt O43364 129-215, R185T)
Chain of HOXA2 (Homo sapiens, UniProt O43364 129-215, R185T) (O43364 129-215 R185T): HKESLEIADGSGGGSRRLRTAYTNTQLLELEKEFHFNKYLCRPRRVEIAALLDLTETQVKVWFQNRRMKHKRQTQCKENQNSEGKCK

ALX3 [6] = target: ALX3 (Homo sapiens, UniProt O95076 139-225, N203Q)
Chain of ALX3 (Homo sapiens, UniProt O95076 139-225, N203Q) (O95076 139-225 N203Q): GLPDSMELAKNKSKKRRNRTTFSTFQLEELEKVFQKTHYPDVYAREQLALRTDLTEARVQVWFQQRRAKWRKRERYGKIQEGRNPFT

PAX4 [7] = target: T5, PAX4 (Homo sapiens, UniProt O43316 9-242, R200Q)
T5 sequence: T2 sequence with K192Q

HOXA2 [8] = target: HOXA2 (Homo sapiens, UniProt O43364 129-215, R185K)
Chain of HOXA2 (Homo sapiens, UniProt O43364 129-215, R185K) (O43364 129-215 R185K): as the sequence (O43364 129-215 R185T) above, with T57K counted along it

PAX4 [9] = target: T6, PAX4 (Homo sapiens, UniProt O43316 9-242, F177V)
T6 sequence: T2 sequence with F169V, K192R

ALX3 [10] = target: ALX3 (Homo sapiens, UniProt O95076 139-225)
Chain of ALX3 (Homo sapiens, UniProt O95076 139-225) (O95076 139-225): as the sequence (O95076 139-225 N203Q) above, with Q65N counted along it

PAX4 [11] = target: T7, PAX4 (Homo sapiens, UniProt O43316 9-242, F177Y)
T7 sequence: T2 sequence with F169Y, K192R

ALX3 [12] = target: ALX3 (Homo sapiens, UniProt O95076 139-225, L168V)
Chain of ALX3 (Homo sapiens, UniProt O95076 139-225, L168V) (O95076 139-225 L168V): as the sequence (O95076 139-225 N203Q) above, with L30V, Q65N counted along it

PAX4 [13] = target: T8, PAX4 (Homo sapiens, UniProt O43316 9-242, R227W)
T8 sequence: T2 sequence with K192R, R219W

HOXA2 [14] = target: HOXA2 (Homo sapiens, UniProt O43364 129-215, Y150S)
Chain of HOXA2 (Homo sapiens, UniProt O43364 129-215, Y150S) (O43364 129-215 Y150S): as the sequence (O43364 129-215 R185T) above, with Y22S, T57R counted along it

HOXA4 = HOXA4 (Homo sapiens, UniProt Q00056 201-287, W262F)
Chain of HOXA4 (Q00056 201-287 W262F): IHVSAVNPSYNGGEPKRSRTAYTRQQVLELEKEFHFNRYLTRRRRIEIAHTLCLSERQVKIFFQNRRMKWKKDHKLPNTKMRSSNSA

ALX3 [15] = target: ALX3 (Homo sapiens, UniProt O95076 139-225, N203S)
Chain of ALX3 (Homo sapiens, UniProt O95076 139-225, N203S) (O95076 139-225 N203S): as the sequence (O95076 139-225 N203Q) above, with Q65S counted along it

HOXA2 [16] = target: HOXA2 (Homo sapiens, UniProt O43364 129-215)
Chain of HOXA2 (Homo sapiens, UniProt O43364 129-215) (O43364 129-215): as the sequence (O43364 129-215 R185T) above, with T57R counted along it

MSX2 = MSX2 (Homo sapiens, UniProt P35548 130-214)
Chain of MSX2 (P35548 130-214): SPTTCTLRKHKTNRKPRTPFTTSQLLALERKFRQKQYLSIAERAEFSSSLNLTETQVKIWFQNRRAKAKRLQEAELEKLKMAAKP

Row | Sequence | binding signal (VENTX [1]) | binding signal (PAX4 [2]) | binding signal (VENTX [3]) | binding signal (PAX4 [4]) | binding signal (HOXA2 [5]) | binding signal (ALX3 [6]) | binding signal (PAX4 [7]) | binding signal (HOXA2 [8]) | binding signal (PAX4 [9]) | binding signal (ALX3 [10]) | binding signal (PAX4 [11]) | binding signal (ALX3 [12]) | binding signal (PAX4 [13]) | binding signal (HOXA2 [14]) | binding signal (HOXA4) | binding signal (ALX3 [15]) | binding signal (HOXA2 [16]) | binding signal (MSX2)
1 | AATTAGCA | 11.7 upbm affinity estimate (log intensity, higher = more binding, comparable within an allelic series) | 11.6 upbm affinity estimate (log intensity, higher = more binding, comparable within an allelic series) | 11.5 upbm affinity estimate (log intensity, higher = more binding, comparable within an allelic series) | 12.1 upbm affinity estimate (log intensity, higher = more binding, comparable within an allelic series) | 12.4 upbm affinity estimate (log intensity, higher = more binding, comparable within an allelic series) | 8.31 upbm affinity estimate (log intensity, higher = more binding, comparable within an allelic series) | 11.9 upbm affinity estimate (log intensity, higher = more binding, comparable within an allelic series) | 13 upbm affinity estimate (log intensity, higher = more binding, comparable within an allelic series) | 10.5 upbm affinity estimate (log intensity, higher = more binding, comparable within an allelic series) | 12.2 upbm affinity estimate (log intensity, higher = more binding, comparable within an allelic series) | 10.9 upbm affinity estimate (log intensity, higher = more binding, comparable within an allelic series) | 9.83 upbm affinity estimate (log intensity, higher = more binding, comparable within an allelic series) | 10.9 upbm affinity estimate (log intensity, higher = more binding, comparable within an allelic series) | 10.8 upbm affinity estimate (log intensity, higher = more binding, comparable within an allelic series) | 11.5 upbm affinity estimate (log intensity, higher = more binding, comparable within an allelic series) | 8.36 upbm affinity estimate (log intensity, higher = more binding, comparable within an allelic series) | 12.1 upbm affinity estimate (log intensity, higher = more binding, comparable within an allelic series) | –
2 | CCCAGGCG | – | – | – | – | 7.06 upbm affinity estimate (log intensity, higher = more binding, comparable within an allelic series) | – | – | 10.1 upbm affinity estimate (log intensity, higher = more binding, comparable within an allelic series) | – | – | – | – | – | 10.5 upbm affinity estimate (log intensity, higher = more binding, comparable within an allelic series) | – | – | 7.13 upbm affinity estimate (log intensity, higher = more binding, comparable within an allelic series) | –
3 | AATTAAGT | – | 11.6 upbm affinity estimate (log intensity, higher = more binding, comparable within an allelic series) | – | 12.1 upbm affinity estimate (log intensity, higher = more binding, comparable within an allelic series) | 12.1 upbm affinity estimate (log intensity, higher = more binding, comparable within an allelic series) | 8.5 upbm affinity estimate (log intensity, higher = more binding, comparable within an allelic series) | 11.9 upbm affinity estimate (log intensity, higher = more binding, comparable within an allelic series) | 12.8 upbm affinity estimate (log intensity, higher = more binding, comparable within an allelic series) | 10.5 upbm affinity estimate (log intensity, higher = more binding, comparable within an allelic series) | 12.5 upbm affinity estimate (log intensity, higher = more binding, comparable within an allelic series) | 10.9 upbm affinity estimate (log intensity, higher = more binding, comparable within an allelic series) | 10 upbm affinity estimate (log intensity, higher = more binding, comparable within an allelic series) | 10.8 upbm affinity estimate (log intensity, higher = more binding, comparable within an allelic series) | 10.8 upbm affinity estimate (log intensity, higher = more binding, comparable within an allelic series) | 11.4 upbm affinity estimate (log intensity, higher = more binding, comparable within an allelic series) | 8.69 upbm affinity estimate (log intensity, higher = more binding, comparable within an allelic series) | 11.7 upbm affinity estimate (log intensity, higher = more binding, comparable within an allelic series) | 13.3 upbm affinity estimate (log intensity, higher = more binding, comparable within an allelic series)
4 | TAATTGAA | – | – | – | – | 12.5 upbm affinity estimate (log intensity, higher = more binding, comparable within an allelic series) | 8.33 upbm affinity estimate (log intensity, higher = more binding, comparable within an allelic series) | – | – | – | 12.5 upbm affinity estimate (log intensity, higher = more binding, comparable within an allelic series) | – | 10 upbm affinity estimate (log intensity, higher = more binding, comparable within an allelic series) | – | – | – | 8.47 upbm affinity estimate (log intensity, higher = more binding, comparable within an allelic series) | – | 13.6 upbm affinity estimate (log intensity, higher = more binding, comparable within an allelic series)
5 | AATTAGCG | 11.9 upbm affinity estimate (log intensity, higher = more binding, comparable within an allelic series) | 11.8 upbm affinity estimate (log intensity, higher = more binding, comparable within an allelic series) | 11.6 upbm affinity estimate (log intensity, higher = more binding, comparable within an allelic series) | 12.4 upbm affinity estimate (log intensity, higher = more binding, comparable within an allelic series) | 12.6 upbm affinity estimate (log intensity, higher = more binding, comparable within an allelic series) | 8.21 upbm affinity estimate (log intensity, higher = more binding, comparable within an allelic series) | 12.3 upbm affinity estimate (log intensity, higher = more binding, comparable within an allelic series) | – | 10.4 upbm affinity estimate (log intensity, higher = more binding, comparable within an allelic series) | 12.4 upbm affinity estimate (log intensity, higher = more binding, comparable within an allelic series) | 11 upbm affinity estimate (log intensity, higher = more binding, comparable within an allelic series) | 9.93 upbm affinity estimate (log intensity, higher = more binding, comparable within an allelic series) | 11 upbm affinity estimate (log intensity, higher = more binding, comparable within an allelic series) | – | – | 8.38 upbm affinity estimate (log intensity, higher = more binding, comparable within an allelic series) | – | 13.5 upbm affinity estimate (log intensity, higher = more binding, comparable within an allelic series)
6 | ACAATTAG | 11.8 upbm affinity estimate (log intensity, higher = more binding, comparable within an allelic series) | – | 11.6 upbm affinity estimate (log intensity, higher = more binding, comparable within an allelic series) | – | – | – | – | – | – | – | – | – | – | – | – | – | – | 13.7 upbm affinity estimate (log intensity, higher = more binding, comparable within an allelic series)
7 | CCAATTAC | – | – | – | – | – | 8.39 upbm affinity estimate (log intensity, higher = more binding, comparable within an allelic series) | – | – | – | 12.5 upbm affinity estimate (log intensity, higher = more binding, comparable within an allelic series) | – | 9.97 upbm affinity estimate (log intensity, higher = more binding, comparable within an allelic series) | – | – | – | 8.51 upbm affinity estimate (log intensity, higher = more binding, comparable within an allelic series) | – | 13.9 upbm affinity estimate (log intensity, higher = more binding, comparable within an allelic series)
8 | TAATTGGA | 11.7 upbm affinity estimate (log intensity, higher = more binding, comparable within an allelic series) | – | – | – | 12.5 upbm affinity estimate (log intensity, higher = more binding, comparable within an allelic series) | 8.38 upbm affinity estimate (log intensity, higher = more binding, comparable within an allelic series) | 12 upbm affinity estimate (log intensity, higher = more binding, comparable within an allelic series) | – | – | 12.7 upbm affinity estimate (log intensity, higher = more binding, comparable within an allelic series) | – | 10.3 upbm affinity estimate (log intensity, higher = more binding, comparable within an allelic series) | – | – | – | 8.55 upbm affinity estimate (log intensity, higher = more binding, comparable within an allelic series) | – | 14 upbm affinity estimate (log intensity, higher = more binding, comparable within an allelic series)
9 | ATAATTGG | – | – | – | – | – | 8.37 upbm affinity estimate (log intensity, higher = more binding, comparable within an allelic series) | 11.9 upbm affinity estimate (log intensity, higher = more binding, comparable within an allelic series) | – | – | 12.6 upbm affinity estimate (log intensity, higher = more binding, comparable within an allelic series) | – | 10.4 upbm affinity estimate (log intensity, higher = more binding, comparable within an allelic series) | – | – | – | 8.55 upbm affinity estimate (log intensity, higher = more binding, comparable within an allelic series) | – | 14.1 upbm affinity estimate (log intensity, higher = more binding, comparable within an allelic series)
10 | AATTAGAT | – | 11.7 upbm affinity estimate (log intensity, higher = more binding, comparable within an allelic series) | – | 12.2 upbm affinity estimate (log intensity, higher = more binding, comparable within an allelic series) | – | 8.42 upbm affinity estimate (log intensity, higher = more binding, comparable within an allelic series) | 12 upbm affinity estimate (log intensity, higher = more binding, comparable within an allelic series) | – | 10.6 upbm affinity estimate (log intensity, higher = more binding, comparable within an allelic series) | 12.4 upbm affinity estimate (log intensity, higher = more binding, comparable within an allelic series) | 10.9 upbm affinity estimate (log intensity, higher = more binding, comparable within an allelic series) | 9.67 upbm affinity estimate (log intensity, higher = more binding, comparable within an allelic series) | 10.9 upbm affinity estimate (log intensity, higher = more binding, comparable within an allelic series) | – | – | 8.49 upbm affinity estimate (log intensity, higher = more binding, comparable within an allelic series) | – | –
11 | CAAATTAA | – | 11.8 upbm affinity estimate (log intensity, higher = more binding, comparable within an allelic series) | – | 12.4 upbm affinity estimate (log intensity, higher = more binding, comparable within an allelic series) | – | 8.38 upbm affinity estimate (log intensity, higher = more binding, comparable within an allelic series) | 12.2 upbm affinity estimate (log intensity, higher = more binding, comparable within an allelic series) | – | 10.5 upbm affinity estimate (log intensity, higher = more binding, comparable within an allelic series) | 12.4 upbm affinity estimate (log intensity, higher = more binding, comparable within an allelic series) | 11.1 upbm affinity estimate (log intensity, higher = more binding, comparable within an allelic series) | 9.81 upbm affinity estimate (log intensity, higher = more binding, comparable within an allelic series) | 11 upbm affinity estimate (log intensity, higher = more binding, comparable within an allelic series) | – | – | 8.48 upbm affinity estimate (log intensity, higher = more binding, comparable within an allelic series) | – | –
12 | CCAATTAG | 12.3 upbm affinity estimate (log intensity, higher = more binding, comparable within an allelic series) | 11.7 upbm affinity estimate (log intensity, higher = more binding, comparable within an allelic series) | 11.9 upbm affinity estimate (log intensity, higher = more binding, comparable within an allelic series) | 12.2 upbm affinity estimate (log intensity, higher = more binding, comparable within an allelic series) | 12.9 upbm affinity estimate (log intensity, higher = more binding, comparable within an allelic series) | 8.31 upbm affinity estimate (log intensity, higher = more binding, comparable within an allelic series) | 12.2 upbm affinity estimate (log intensity, higher = more binding, comparable within an allelic series) | 13.3 upbm affinity estimate (log intensity, higher = more binding, comparable within an allelic series) | 10.4 upbm affinity estimate (log intensity, higher = more binding, comparable within an allelic series) | 12.7 upbm affinity estimate (log intensity, higher = more binding, comparable within an allelic series) | 10.8 upbm affinity estimate (log intensity, higher = more binding, comparable within an allelic series) | 10.4 upbm affinity estimate (log intensity, higher = more binding, comparable within an allelic series) | 10.8 upbm affinity estimate (log intensity, higher = more binding, comparable within an allelic series) | 10.8 upbm affinity estimate (log intensity, higher = more binding, comparable within an allelic series) | – | 8.47 upbm affinity estimate (log intensity, higher = more binding, comparable within an allelic series) | 12.1 upbm affinity estimate (log intensity, higher = more binding, comparable within an allelic series) | 14 upbm affinity estimate (log intensity, higher = more binding, comparable within an allelic series)
